# From PubChem BioAssay
# Activity calls are given as the source filed them.
# Assays:
# [1] = optical density shifts of acrAB sulA E. coli – strain DRC41, OD650, 48 h, E. coli filamentation inducer project, primary screen (AID 1152); conditions: higher = more signal, called active from +8 up or from −8 down;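 note: E. coli MC1000 strain DRC41 lacking acrAB efflux pump and sulA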
# [2] = probe aLefty1 binding on compound microarray – biochemical, small-molecule microarray, 635/667 nm fluorescence, primary screen (AID 1153); conditions: higher = more signal;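 note: score merges spot fluorescence with signal-to-noise ratio from the scanned slide images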
# [3] = plasmodial surface anion channel blockers, osmotic lysis – cell-based, P. falciparum Indochina, OD700, 1 h, primary screen (AID 1154); conditions: P. falciparum Indochina infected RBC osmotic lysis, higher = more signal, called active from +8 up or from −8 down
# [4] = plasmodial surface anion channel blockers, osmotic lysis – cell-based, P. falciparum Indochina, OD700, 2 h, primary screen (AID 1155);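 note: lysis reports solute entry through the parasite surface anion channel PSAC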; conditions: P. falciparum Indochina infected erythrocytes, higher = more signal, called active from +8 up or from −8 down
# [5] = changes in parasitized red cell lysis, either direction – P. falciparum Indochina, OD700, 3 h, PSAC antagonist project, primary screen (AID 1156); conditions: P. falciparum-infected erythrocytes, osmotic lysis, higher = more signal, called active from +8 up or from −8 down
# [6] = plasmodial surface anion channel blockers, osmotic lysis – cell-based, P. falciparum Indochina, OD700, 18 h, primary screen (AID 1157); conditions: P. falciparum Indochina infected erythrocytes, osmotic lysis OD700, 18 h; higher = more signal, called active from +8 up or from −8 down
# [7] = S6 kinase pathway phospho-S6 level changes – cell-based, A549, cytoblot, luminescence, serum-stimulated, primary screen (AID 1158); conditions: 5 h, higher = more signal;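 note: serum-stimulated A549 lung adenocarcinoma cells; signal is phosphorylated S6 detected by cytoblot immunostaining with HRP secondary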
# [8] = target: NADPH oxidase 2 (Homo sapiens) (UniProt P04839); test: compounds shifting NOX2 Amplex Red fluorescence – cell-based, HEK293-NOX2, PMA-stimulated, NOX inhibitor project, primary screen (AID 1159); conditions: 45 min, higher = more signal, called active from +8 up or from −8 down; note: test concentration not given here
# [9] = target: NADPH oxidase 4 (Homo sapiens) (UniProt Q9NPH5); test: compounds shifting NOX4 Amplex Red fluorescence – cell-based, HEK293-NOX4, tetracycline-induced, NOX inhibitor project, primary screen (AID 1160); conditions: HEK293-NOX4, Amplex Red H2O2 fluorescence, 45 min; higher = more signal, called active from +8 up or from −8 down
# [10] = target: NADPH oxidase 5 (Homo sapiens) (UniProt Q96PH1); test: compounds shifting NOX5 Amplex Red fluorescence – cell-based, HEK293-NOX5, NOX inhibitor project, primary screen (AID 1161); conditions: HEK293-NOX5, ionomycin, 45 min, higher = more signal
# Chain of NADPH oxidase 5 (Homo sapiens) (Q96PH1 whole entry, looked up): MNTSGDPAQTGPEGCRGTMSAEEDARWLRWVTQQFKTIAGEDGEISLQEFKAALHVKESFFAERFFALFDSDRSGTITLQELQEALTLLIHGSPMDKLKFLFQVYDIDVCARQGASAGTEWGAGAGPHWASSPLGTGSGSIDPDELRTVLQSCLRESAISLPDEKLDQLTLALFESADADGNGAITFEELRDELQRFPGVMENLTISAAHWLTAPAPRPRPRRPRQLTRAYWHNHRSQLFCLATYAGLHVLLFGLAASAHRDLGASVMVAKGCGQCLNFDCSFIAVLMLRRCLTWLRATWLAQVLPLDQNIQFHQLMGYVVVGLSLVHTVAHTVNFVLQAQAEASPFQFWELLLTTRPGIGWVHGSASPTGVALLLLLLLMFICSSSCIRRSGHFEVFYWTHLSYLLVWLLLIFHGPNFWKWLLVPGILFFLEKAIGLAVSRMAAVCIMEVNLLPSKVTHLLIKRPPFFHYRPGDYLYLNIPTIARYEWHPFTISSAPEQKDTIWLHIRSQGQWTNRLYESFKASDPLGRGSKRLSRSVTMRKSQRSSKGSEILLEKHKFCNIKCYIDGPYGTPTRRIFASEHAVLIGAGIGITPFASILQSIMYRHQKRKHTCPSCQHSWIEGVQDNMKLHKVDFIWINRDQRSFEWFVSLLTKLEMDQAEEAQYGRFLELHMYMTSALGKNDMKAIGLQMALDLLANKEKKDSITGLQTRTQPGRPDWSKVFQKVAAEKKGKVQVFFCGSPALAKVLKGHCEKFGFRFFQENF
# Chain of NADPH oxidase 2 (Homo sapiens) (P04839 whole entry, looked up): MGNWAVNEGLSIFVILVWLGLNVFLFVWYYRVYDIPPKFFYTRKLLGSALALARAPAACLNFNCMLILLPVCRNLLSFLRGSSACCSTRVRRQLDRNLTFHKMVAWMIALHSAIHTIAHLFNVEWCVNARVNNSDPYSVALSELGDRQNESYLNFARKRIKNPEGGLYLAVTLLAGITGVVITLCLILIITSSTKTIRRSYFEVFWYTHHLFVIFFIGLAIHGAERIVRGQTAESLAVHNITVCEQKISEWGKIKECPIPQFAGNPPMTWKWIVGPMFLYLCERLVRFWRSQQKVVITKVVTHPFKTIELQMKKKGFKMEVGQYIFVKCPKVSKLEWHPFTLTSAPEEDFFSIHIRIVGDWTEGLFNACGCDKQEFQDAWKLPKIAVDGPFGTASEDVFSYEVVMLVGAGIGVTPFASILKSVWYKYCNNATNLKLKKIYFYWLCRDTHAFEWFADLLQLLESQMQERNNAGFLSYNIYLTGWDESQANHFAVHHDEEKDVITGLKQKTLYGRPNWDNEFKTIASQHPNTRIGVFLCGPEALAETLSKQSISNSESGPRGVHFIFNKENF
# Chain of NADPH oxidase 4 (Homo sapiens) (Q9NPH5 whole entry, looked up): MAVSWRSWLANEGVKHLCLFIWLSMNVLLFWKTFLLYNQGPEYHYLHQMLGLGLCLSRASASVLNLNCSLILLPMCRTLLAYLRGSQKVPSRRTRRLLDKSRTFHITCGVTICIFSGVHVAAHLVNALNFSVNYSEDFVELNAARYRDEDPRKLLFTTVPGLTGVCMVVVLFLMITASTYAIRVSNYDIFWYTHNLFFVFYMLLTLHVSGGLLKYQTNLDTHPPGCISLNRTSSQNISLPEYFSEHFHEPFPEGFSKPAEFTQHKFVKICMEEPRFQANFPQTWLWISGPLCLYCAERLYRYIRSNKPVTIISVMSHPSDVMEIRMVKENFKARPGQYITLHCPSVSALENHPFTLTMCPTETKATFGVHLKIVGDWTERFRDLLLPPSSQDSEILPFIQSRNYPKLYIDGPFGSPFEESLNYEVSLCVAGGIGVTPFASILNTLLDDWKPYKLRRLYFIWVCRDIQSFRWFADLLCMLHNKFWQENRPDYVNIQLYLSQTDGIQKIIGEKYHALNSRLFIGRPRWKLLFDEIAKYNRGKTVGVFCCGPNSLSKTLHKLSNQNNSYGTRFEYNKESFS
SMILES,z-score [1],composite z-score [2],z-score [3],z-score [4],z-score [5],z-score [6],z-score [7],z-score [8],z-score [9],z-score [10]
COCCOC(=O)N1C(=O)[C@@]2(c3cc(C#CCC(C(=O)OC)C(=O)OC)ccc31)[C@H](C(=O)N1CCCCCCC1)[C@H]1C(=O)O[C@H](c3ccccc3)[C@H](c3ccccc3)N1[C@@H]2c1ccc(OCCO)cc1,0.917 (inactive),2.5,17.1 (active),4.27 (inactive),0.791 (inactive),1.14 (inactive),-0.0447,0.327 (inactive),0.43 (inactive),0.547
COCC(=C=CC[C@@H](O)c1ccc(CO)o1)CCO,2.61 (inactive),-0.205,1.6 (inactive),-0.908 (inactive),-0.949 (inactive),-1.11 (inactive),3.11,-1.84 (inactive),-0.922 (inactive),-1.06
CC(C)(C)OC(=O)CC[C@@]1(C(=O)O)N=C(c2ccc(OCCCO)cc2)O[C@@H]1c1ccccc1N=[N+]=[N-],0.592 (inactive),0.266,31.5 (active),28.4 (active),1.79 (inactive),7.51 (inactive),-0.342,-0.0442 (inactive),1.69 (inactive),0.907
COCC1=C2[C@@H](CCc3ccccc3)OB(O)C[C@@H]2[C@@H]2C(=O)N(Cc3ccccc3)C(=O)[C@@H]2C1,-0.536 (inactive),-0.0573,1.75 (inactive),-0.0799 (inactive),-0.558 (inactive),0.0831 (inactive),0.533,-0.0858 (inactive),0.552 (inactive),0.974
O=C1OCCC=C[C@H]2OC34C=CCN(Cc5ccccc5)C(=O)[C@H]3N(CCCCCO)C(=O)[C@@H]4C12 (stereo not given in full),1.8 (inactive),0.282,1.77 (inactive),0.18 (inactive),2.12 (inactive),0.551 (inactive),0.469,1.39 (inactive),0.701 (inactive),1.38
O=C1[C@]2(CO)C=C(Br)[C@@H](C[C@@H]2c2ccccc2)[C@@]12CO2,0.168 (inactive),-0.188,0.0883 (inactive),0.0579 (inactive),-0.533 (inactive),-0.187 (inactive),-0.364,0.538 (inactive),0.662 (inactive),-0.211
COC(=O)[C@@]1(Cc2ccccc2)[C@H]2c3cc(C(=O)N(C)C)n(Cc4c(-c5ccccc5)noc4C)c3C[C@H]2CN1C(=O)c1ccccc1,-2.11 (inactive),0.324,2.98 (inactive),1.2 (inactive),0.57 (inactive),1.11 (inactive),-0.505,0.931 (inactive),1.32 (inactive),1.1
O=C1C2C=CC(C(O)c3ccc(-c4ccccc4)s3)N(n3cnnc3)C2C(=O)N1Cc1ccccc1 (stereo not given),-0.613 (inactive),0.284,2.44 (inactive),1.41 (inactive),0.605 (inactive),0.832 (inactive),0.0424,-0.547 (inactive),-0.149 (inactive),-0.918
[N-]=[N+]=Nc1ccccc1[C@H]1OC(c2ccc(OCCCO)cc2)=N[C@@]1(CCS(=O)(=O)c1ccccc1)C(=O)O,0.671 (inactive),0.373,31.2 (active),24.9 (active),1.32 (inactive),4.75 (inactive),-0.351,-2.11 (inactive),0.851 (inactive),-0.73
COCCOC(=O)N1C(=O)[C@@]2(c3cc(C#CCNC(N)=O)ccc31)[C@H](c1ccc(O)cc1)N1[C@H](c3ccccc3)[C@H](c3ccccc3)OC(=O)[C@H]1[C@@H]2C(=O)NC[C@H](O)c1ccccc1,-0.388 (inactive),0.101,1.3 (inactive),1.1 (inactive),0.205 (inactive),0.559 (inactive),0.155,1.01 (inactive),0.326 (inactive),0.253
CN(C)C(=O)[C@]1(CCC(=O)OC(C)(C)C)N=C(c2ccc(OCCCO)cc2)O[C@@H]1c1ccccc1N=[N+]=[N-],0.761 (inactive),1.33,31 (active),29.8 (active),1.37 (inactive),2.34 (inactive),-0.294,-4.53 (inactive),-0.32 (inactive),-1.98
O=C1C2C=CC(C(O)c3ccc(F)cc3)N(Nc3ccccc3)C2C(=O)N1c1ccccc1 (stereo not given),-0.789 (inactive),0.374,10.2 (active),2.02 (inactive),0.0089 (inactive),1.24 (inactive),-0.931,-1.77 (inactive),-3.42 (inactive),-1.96
[N-]=[N+]=NCc1ccccc1[C@@H]1OC(c2ccc(OCCCO)cc2)=N[C@]1(Cc1ccccc1N=[N+]=[N-])C(=O)NCc1ccccc1,-2.95 (inactive),0.639,21.8 (active),4.97 (inactive),3.79 (inactive),1.33 (inactive),-0.33,-0.654 (inactive),0.0734 (inactive),0.235
C=C[C@@H](COC(C)=O)N(Cc1ccccc1[N+](=O)[O-])S(=O)(=O)c1ccc(Br)cc1,1.43 (inactive),-0.339,2.44 (inactive),-0.407 (inactive),-0.885 (inactive),-0.709 (inactive),3.16,-4.3 (inactive),-0.628 (inactive),-1.98
CCOc1cc(C(O)C2C=CC3C(=O)N(c4ccccc4)C(=O)C3N2Nc2ccc([N+](=O)[O-])cc2)ccc1O (stereo not given),-1.48 (inactive),-0.0011,14.3 (active),1.52 (inactive),0.839 (inactive),0.557 (inactive),-0.77,-3.36 (inactive),-4.89 (inactive),-4.11
Cc1ccc(S[C@]2(C(=O)O)CC(=O)N(C3Cc4ccccc4C3)[C@@H]2c2ccc(CO)cc2I)cc1,-0.453 (inactive),-0.0559,6.6 (inactive),1.1 (inactive),0.356 (inactive),0.474 (inactive),-0.148,1.84 (inactive),-2.99 (inactive),-1.78
COC(=O)C(CC#Cc1ccc2c(c1)[C@]1(C(=O)N2)[C@H](c2ccc(OCCO)cc2)N2[C@H](c3ccccc3)[C@H](c3ccccc3)OC(=O)[C@H]2[C@@H]1C(=O)NC[C@H](O)c1ccccc1)C(=O)OC,1.57 (inactive),0.0903,2.5 (inactive),1.14 (inactive),0.829 (inactive),0.664 (inactive),0.219,2.1 (inactive),1.2 (inactive),0.489
C=CC[C@@]1(C(=O)N2CCOCC2)N=C(c2ccc(OCCCO)cc2)O[C@@H]1c1ccccc1N=[N+]=[N-],0.483 (inactive),0.571,35.1 (active),28.1 (active),3.17 (inactive),7.41 (inactive),1.92,-2.14 (inactive),-0.164 (inactive),-2.02
Cc1ccc(S[C@]2(C(=O)NC3CC3)CC(=O)N(Cc3ccccc3)[C@@H]2c2ccc(CO)cc2)cc1,-0.485 (inactive),0.106,1.28 (inactive),0.216 (inactive),-0.552 (inactive),-0.331 (inactive),0.0262,-0.106 (inactive),1.09 (inactive),0.997
CC(C)CNC(=O)[C@@H]1c2ccccc2C(=O)N(Cc2cc(C(F)(F)F)cc(C(F)(F)F)c2)[C@H]1c1ccc(CO)cc1,0.808 (inactive),0.197,1.52 (inactive),0.0238 (inactive),0.173 (inactive),0.379 (inactive),0.578,0.753 (inactive),-0.815 (inactive),0.86
NCCCCCNC(=O)[C@H]1C[C@H]2C(=O)NCC(=O)N2[C@H]1c1cccc(OCCO)c1,1.5 (inactive),-0.505,2.03 (inactive),0.508 (inactive),2.65 (inactive),0.0799 (inactive),0.753,0.972 (inactive),1.02 (inactive),1.39
CS(=O)(=O)CCOC(=O)C1=CC(CCCO)=CC(c2cccs2)N(Cc2cc3c(cc2Br)OCO3)C=C1C(=O)OCCS(C)(=O)=O (stereo not given),0.702 (inactive),-0.0767,5.62 (inactive),0.944 (inactive),1.85 (inactive),0.479 (inactive),0.252,-2.11 (inactive),-1.1 (inactive),-1.41
C=CCC(OC(C)=O)[C@@H]1[C@@H](N(Cc2ccc(-c3ccccc3)cc2)C(=O)Cc2ccc(OC)cc2)c2cc(OCCCO)ccc2N1C(=O)c1ccc2ccccc2n1 (stereo not given in full),0.165 (inactive),0.167,2.27 (inactive),0.925 (inactive),-0.165 (inactive),1.02 (inactive),0.751,-2.73 (inactive),1.41 (inactive),2.5
N#Cc1ccc(NN2C(C(O)c3ccc([N+](=O)[O-])cc3)C=CC3C(=O)N(c4ccccc4)C(=O)C32)cc1 (stereo not given),-2.18 (inactive),0.0927,11.9 (active),2.06 (inactive),0.362 (inactive),1.49 (inactive),-0.946,-1.45 (inactive),-4.95 (inactive),-3.56
CS(=O)(=O)CCOC(=O)C1=CC(c2ccc(CO)cc2)=CC(C2CC2)N(Cc2cc3c(cc2Br)OCO3)C=C1C(=O)OCCS(C)(=O)=O (stereo not given),-1.9 (inactive),0.199,17.2 (active),3.22 (inactive),0.904 (inactive),1.29 (inactive),0.376,-1.77 (inactive),-0.749 (inactive),-2.03
COCCOC(=O)N1C(=O)[C@@]2(c3cc(C#CCCO)ccc31)[C@H](c1ccccc1OCCO)N1[C@H](c3ccccc3)[C@H](c3ccccc3)OC(=O)[C@H]1[C@@H]2C(=O)N1CCN(c2ncccn2)CC1,-0.33 (inactive),0.85,2.52 (inactive),1.32 (inactive),-0.293 (inactive),0.708 (inactive),-0.262,1.22 (inactive),1.05 (inactive),1.16
COC(=O)[C@@]1(Cc2ccccc2)[C@H]2c3cc(C(=O)N(C)C)n(Cc4cc(C)n(C)n4)c3C[C@H]2CN1C(=O)c1ccccc1,-1.85 (inactive),0.33,1.11 (inactive),0.234 (inactive),0.452 (inactive),0.396 (inactive),0.251,0.904 (inactive),-0.925 (inactive),-2.11
